{
  "source": "PubChem BioAssay (Tox21)",
  "note": "Where “and” joins values, the source holds several entries; their conditions need not be identical. Equal entries are not always repeated. Records with an inconclusive call do not appear. Where a call stands in place of a potency, no number is given. Calls of active or inactive are those of the source. The call rests on the fitted dose curve; in most records, active means well fitted cell-killing curve with a large enough effect in the repeat runs; inconclusive means weak or mixed curves; inactive means no such curve, though single readings can be large or run the other way. Potency means the concentration at half of the fitted maximal effect.",
  "data": [
    {"experiment": "qHTS assay to identify small molecule antagonists of the androgen receptor (AR) signaling pathway - cell viability counter screen (AID 743033; further: nearly all actives have a fitted effect of over 45% in size)", "settings": "AR-bla HEK293 viability, CellTiter-Glo luminescence, 16 h; series mostly up to 58.5 µM", "values": [
      {"molecule": "COc1ccc2cc(S(=O)(=O)N[C@H](CC(=O)N[C@H](Cc3ccc(CN4[C@H](C)CCC[C@@H]4C)cc3)C(=O)N(C)C(C)C)c3ccc4c(c3)OCO4)ccc2c1", "Potency": "20.7 µM (active)"},
      {"molecule": "Cc1cc(=O)oc2cc(O)ccc12", "Potency": "inactive"},
      {"molecule": "O=C1OC2(c3ccccc31)c1cc(Br)c(O)c(Br)c1Oc1c2cc(Br)c(O)c1Br", "Potency": "inactive"},
      {"molecule": "CN1[C@@H]2CC(OC(=O)[C@H](CO)c3ccccc3)C[C@H]1[C@@H]1O[C@@H]12", "note": "(stereo partly specified)", "Potency": "inactive"},
      {"molecule": "CN(C)CCOC(C)(c1ccccc1)c1ccccn1", "note": "(stereo unspecified)", "Potency": "inactive"},
      {"molecule": "CN1CCC[C@H]1c1cccnc1", "Potency": "inactive"},
      {"molecule": "CC(=O)C(=O)O", "Potency": "inactive"},
      {"molecule": "CC(=O)CCC(=O)O", "Potency": "inactive"},
      {"molecule": "Nc1ccc(O)c([N+](=O)[O-])c1", "Potency": "inactive"},
      {"molecule": "NC(=O)n1c(O)c(C(=O)c2cccs2)c2cc(Cl)ccc21", "Potency": "inactive"},
      {"molecule": "O=C(O)CC(O)C(=O)O", "note": "(stereo unspecified)", "Potency": "inactive"},
      {"molecule": "CC/C(=C(\\c1ccccc1)c1ccc(OCCN(C)C)cc1)c1ccccc1", "Potency": "13.9 µM (active) and 15.5 µM (active) and 11.1 µM (active)"},
      {"molecule": "CC(C)c1c(C(=O)Nc2ccccc2)c(-c2ccccc2)c(-c2ccc(F)cc2)n1CC[C@@H](O)C[C@@H](O)CC(=O)O", "Potency": "inactive"},
      {"molecule": "C=C(C)C(=O)OCC(C)O", "note": "(stereo unspecified)", "Potency": "inactive"},
      {"molecule": "Cc1c(C(=O)O)c(O)cc2c1C(=O)c1c(O)c([C@@H]3O[C@H](CO)[C@@H](O)[C@H](O)[C@H]3O)c(O)c(O)c1C2=O", "Potency": "inactive"},
      {"molecule": "Cc1cc(C)nc(NS(=O)(=O)c2ccc(N)cc2)n1", "Potency": "inactive"},
      {"molecule": "CCCCC(CC)C(=O)O", "note": "(stereo unspecified)", "Potency": "inactive"},
      {"molecule": "CCCCCCCCCCCC[N+](C)(C)Cc1ccccc1", "Potency": "21.3 µM (active) and 19.1 µM (active) and 21.2 µM (active)"},
      {"molecule": "NC(=O)c1cccnc1", "Potency": "inactive"},
      {"molecule": "COc1ccc(OC(F)(F)F)cc1CN[C@H]1CCCN[C@H]1c1ccccc1", "Potency": "49 µM (active)"},
      {"molecule": "O=S1(=O)OC(c2ccc(O)cc2)(c2ccc(O)cc2)c2ccccc21", "Potency": "inactive"},
      {"molecule": "CN(N=O)C(=O)N[C@@H]1[C@@H](O)[C@H](O)[C@@H](CO)O[C@@H]1O", "Potency": "inactive"},
      {"molecule": "NC1CCCCC1", "Potency": "inactive"},
      {"molecule": "NS(=O)(=O)O", "Potency": "inactive"},
      {"molecule": "C=CCc1ccc(O)c(OC)c1", "Potency": "inactive"},
      {"molecule": "CC(C)NCC(O)c1ccc(O)c(O)c1", "note": "(stereo unspecified)", "Potency": "inactive"}
    ]}
  ]
}
